GLS inh – blocks human kidney-isoform glutaminase activity. AID 624170. O94925. Potency, µM (doses to about 45.5 µM), without a hit: top-dose activity change, negative = inhibition, actives largely listed as inhibitors. 0.21% of 410,000 active. GLS enzymatic activity, qHTS titration; also: potency is read from the fitted curve at half-maximal effect; % is scaled to controls: 0 for no effect and ±100 for the full control effect
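hKGA in 45 mM KH2PO4 (pH 8.2), 0.02% Tween-20 with compound, then 1mM L-Glutamine (stock as added) plus glutamate oxidase/HRP/Amplex red coupling mix. Fluorescence read initially and after 30 min at RT; signal change reflects glutamate formation.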
KCNH2 WT inh – inhibitors of human wildtype KCNH2 potassium channel | Q12809 | U2OS, BacMam KCNH2, thallium flux FluxOr; hits give low values | activity change, % at 1.84 µM | 0.37% of 340,000 active;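 active = maximum activity change below -70%; inconclusive = maximum activity change between -70% and -50%; inactive = maximum activity change above -50%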; also: % is scaled to controls: 0 for no effect and ±100 for the full control effect
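U2OS cells were transduced with wild-type KCNH2 virus (2.03 x 10^8 / mL) for 4 h at room temperature, then cultured overnight at 37 C. Thallium flux was read with FluxOr dye. Rate constants were normalized to DMSO controls.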
HEK293 tox – cytotoxicity counter-screen for GLP-1 receptor inverse agonists. AID 624418. HEK293 cAMP-luciferase reporter cells, luminescence, 24 h. 0.13% of 410,000 active. Potency, µM (series often up to 38.3 µM), inactives show at the top dose activity change, negative = inhibition, hits mostly inhibitors;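 also: loss of luciferase light is scored as toxicity; potency is read from the fitted curve at half-maximal effect; % is scaled to controls: 0 for no effect and ±100 for the full control effect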
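Luminescence readout: signal drop marks cytotoxicity. Plated cells grew 12 h at 37 °C, 5% CO2, received 23 nL compound for 24 h, then got luciferase reagent, read after 12 min at RT.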
GLP-1R agonist – GLP-1 receptor (human) agonism; P43220; HEK293 GLP-1R CRE-luciferase, luminescence, 4-6 h; cells express a hypersensitive GLP-1R form; Potency, µM (highest dose often 45.6 µM), without a hit: at the highest dose activation, hits mostly activators; 0.007% of 380,000 active; AID 624172; also: potency is read from the fitted curve at half-maximal effect; % of control where 0% means no effect
Target sequence (P43220 whole entry, looked up): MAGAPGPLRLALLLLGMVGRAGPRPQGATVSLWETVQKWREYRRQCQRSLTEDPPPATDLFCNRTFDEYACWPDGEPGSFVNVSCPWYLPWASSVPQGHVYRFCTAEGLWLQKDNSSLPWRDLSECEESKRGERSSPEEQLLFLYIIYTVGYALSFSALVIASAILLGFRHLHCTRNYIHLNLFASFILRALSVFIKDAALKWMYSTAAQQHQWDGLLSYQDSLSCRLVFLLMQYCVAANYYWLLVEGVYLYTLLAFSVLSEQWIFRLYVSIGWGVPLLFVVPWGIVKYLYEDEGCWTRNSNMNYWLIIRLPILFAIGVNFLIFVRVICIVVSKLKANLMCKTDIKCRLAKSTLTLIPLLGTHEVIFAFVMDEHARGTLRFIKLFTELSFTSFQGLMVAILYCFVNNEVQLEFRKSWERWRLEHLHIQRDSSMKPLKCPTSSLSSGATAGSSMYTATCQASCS
GLP1R inv ag – inverse agonists of human GLP-1 receptor; AID 624417; 1.6% of 410,000 active; HEK293 GLP-1R CRE-luciferase, luminescence, 24 h; GLP-1R form is constitutively active; Potency, µM (top dose mostly 38.3 µM), for the others: at the highest dose activity change, negative = inhibition, most hits filed as inhibitors; also: potency is read from the fitted curve at half-maximal effect; % is scaled to controls: 0 for no effect and ±100 for the full control effect; nearly all actives have a fitted effect of over 55% in size
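Inverse agonists were sought by their lowering of basal cAMP reporter luciferase output in HEK293 cells stably carrying constitutively active human GLP-1R, after 24 h compound treatment.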
KCNH2 3.1 block – KCNH2 3.1 (human) potassium channel inhibition | U2OS KCNH2 3.1, thallium flux FluxOr; hits give low values | activity change, % (tested at about 1.8 µM) | 0.95% of 340,000 active;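 active = maximum activity change below -70%; inconclusive = maximum activity change from -70% to -50%; inactive = maximum activity change above -50%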;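 also: thallium influx rate constant from kinetic fluorescence after stimulation buffer; % is scaled to controls: 0 for no effect and ±100 for the full control effect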
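U2OS cells transduced with KCNH2 3.1 mutant virus (1.77 x 10^8 /mL, 4 h), plated overnight at 37 C, loaded 45 min with FluxOr dye plus Red40 quencher. Thallium flux rate constant from kinetic reads after stimulation buffer, normalised to controls.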
An asterisk follows results filed as active; i = inactive; ? = inconclusive; . = no result given; [ ] = another dose, or the depositor's remark. Rows were chosen to be rich in hits. Some 2.8% of all compounds tested hit in one or more screens of this group. Unless noted, calls follow the shape of the dose curve; as a rule, active = well fitted curve in the direction sought with a large enough effect; inconclusive = small, poorly fitted or top-dose-only effect, or another doubt; inactive = no such curve, though single readings can be large; an effect the other way counts as inactive or inconclusive.

SMILES	GLS inh	KCNH2 WT inh	HEK293 tox	GLP-1R agonist	GLP1R inv ag	KCNH2 3.1 block
CCc1nnc(NC(=O)CSc2nnc(C)n2CC2CCCO2)s1 (configuration not stated)	5%	-161*	-6%	-2%	2%	5
Cc1cccc(C(=O)NC2CC3CCCC(C2)N3S(=O)(=O)c2ccccc2)c1 (configuration not stated)	-2%	?	?	0%	?	-72*
CCOc1ccc2c(c1)sc(N)[n+]2Cc1cc(C)cc2cccnc12	2%	16	?	2%	?	-88*
CN(C)c1cc(-c2ccc(Cl)c(Cl)c2)oc(=O)c1Cl	-15%	2	7%	5%	3%	-98*
Cc1ccc(N(CC(=O)NCc2ccco2)C(=O)CCC(=O)Nc2nccs2)cc1	2%	0	3%	10%	6%	4
Cc1ccc(N2CC(C(=O)Nc3nnc(SCC(=O)NCC4CCCO4)s3)CC2=O)cc1C (configuration not stated)	1%	-4	-2%	0%	13%	17
O=C(NCc1nc2ccccc2[nH]1)C1=C[C@@H](c2ccc(Br)cc2)C[C@@H](OCCCCO)O1	8%	-35	-11%	8%	-14%	-89*
CC1CC(C)(C)NC(=S)N1CCCC(=O)Nc1ccc(Br)cc1 (configuration not stated)	-9%	12	11µM*	5%	10µM*	-9
COCCn1c(-c2ccc(F)cc2)nc2cccnc21	-5%	-5	-15%	-4%	10%	-12
O=C(CC1N=C2c3ccccc3N=C(SCc3ccccc3Cl)N2C1=O)NCCc1ccccc1 (configuration not stated)	14%	.	-11%	.	-3%	.
COC(=O)C1=C(CN2CCc3ccccc32)NC(=O)NC1c1cc(C)ccc1C (configuration not stated)	9%	-3	-24%	-12%	8.9µM*	1
Cc1ccc(-n2nc(-c3ccco3)cc2C(=O)O)cc1	11µM*	7	-7%	-2%	-4%	-4
O=[N+]([O-])c1ccc(/C=C/C2=NN(c3ccccc3)C(c3ccco3)C2)o1 (configuration not stated)	17%	-45	-5%	0%	4%	-73*
Cc1ccc(C(=O)NC2CCCCC2)cc1S(=O)(=O)N1CCCC1	0%	8	10%	0%	-8%	8
O=C1c2ccccc2C(=O)c2cc(N3CCCCC3)ccc21	0%	7	-6%	0%	-44%	17
CCOc1ccccc1CN1CCN(Cc2ccc(C)o2)CC1CCO (configuration not stated)	11%	1	4%	9%	-11%	-49
CCOc1ccc(Nc2nc(N)nc(CCl)n2)cc1	1%	0	?	?	5µM*	3
CC(=O)/C(=C(/O)c1ccccc1)c1nc2ccccc2[nH]1	-3%	-8	10%[7.66 µM]	-1%	4%[7.66 µM]	2
Cc1nc2nc(SCC(=O)NCCCN3CCCC3)nn2c(C)c1Cc1ccccc1Cl	2%	22	-21%	0%	6.3µM*	2
CCCN1CCN(CCCNC(=O)C2CCCN(c3nc4ccc(OCC)cc4s3)C2)CC1 (configuration not stated)	0%	3	-18%	-4%	-16%	-3
Cc1ccc2nc(-c3ccc(-c4cccc(Cl)c4)cc3)c(NCc3ccccc3)n2c1	15%	-1	3%	4%	-12%	-78*
CC1c2ccccc2SC(CCCN(C)C)c2ccccc21 (configuration not stated)	-7%	0	-29%	19%	11µM*	-15
COc1ccc(/C=N/NS(=O)(=O)c2ccc(C)cc2)cc1OC(=O)c1ccccc1	-5%	3	-8%	-12%	?	28
CC1(C(=O)OCC(=O)N2c3ccccc3Sc3ccccc32)CC1(Cl)Cl (configuration not stated)	8%	11	16%	5%	11µM*	6
COc1ccc(NC(=O)C(C2CC2)n2c(=O)c(-c3cc4ccccc4[nH]3)nc3ccccc32)cc1 (configuration not stated)	.	.	i	.	?	.
SMILES	GLS inh	KCNH2 WT inh	HEK293 tox	GLP-1R agonist	GLP1R inv ag	KCNH2 3.1 block
COc1ccc(C2=C(C)C(N3CCC(C(=O)Nc4ccc(F)cc4C)CC3)=NS2(=O)=O)cc1	-7%	.	-1%	.	-1%	.
COC(=O)c1ccccc1NC(=S)NC(=O)c1cccc2ccccc12	45%	-8	1%	0%	1%	-7
O=C(CCCSc1nc(-c2ccco2)cc(C(F)(F)F)n1)Nc1ccc2c(c1)OCO2	1%	5	-4%	4%	10µM*	0
CC(=O)N1CCCC1c1nc2ccccc2n1Cc1ccccc1F (configuration not stated)	1%	.	-3%	.	9%	.
COC(=O)C1=C(CN2CCN(C)CC2)NC(=O)NC1c1cc(C)ccc1C (configuration not stated)	1%	39	-9%	3%	0%	16
CCOc1ccc(NC(=S)N(CCc2c(C)[nH]c3ccc(C)cc23)Cc2ccco2)cc1	3%	0	14%	-5%	7.9µM*	0
COc1ccc(Cl)cc1NC(=O)CN(C)CC(=O)Nc1c(C)n(C)n(-c2ccccc2)c1=O	8%	0	-2%	0%	10µM*	1
Oc1ccccc1CNCCCNCc1ccccc1O	74%	3	?	-3%	8.9µM*	3
CCN(CC)CCCNC(=O)c1[nH]c2ccccc2c1Sc1ccc(Cl)cc1	7%	-127*	-8%	13%	?	-111*
Cc1cc(SCC(=O)NC2(C#N)CCCCC2)nc2c(C)cccc12	6%	-10	-8%	2%	10µM*	-1
COc1cccc(CC(=O)NN2C(=O)NC3(CCCCC3)C2=O)c1	-2%	-3	20%	-5%	17%	-1
CCOc1ccc(CCNC(=O)c2cccc(-n3c(C)nc4cccnc43)c2C)cc1	-1%	.	-9%	.	-1%	.
Cc1cccc(NC(=O)C2CCN(S(=O)(=O)c3ccc4c(c3)CCCC(=O)N4)CC2)c1	7%	.	-2%	-2%	15%	.
O=C(c1ccc(Br)o1)N(Cc1ccccc1)Cc1ccccc1	-4%	-13	-9%	19%	10µM*	11
Cc1ccc(-c2nnc(SCC(=O)NC3CCCC3)nc2-c2ccc(C)cc2)cc1	0%	.	6%	.	-23%	.
O=C(CN1c2ccccc2Sc2ccccc21)N/N=C/c1ccc(Cl)cc1	3%	-3	-22%	3%	3.2µM*	0
CC(=O)N1c2ccc(S(=O)(=O)NCCC(=O)NCc3ccc(F)cc3)cc2CC1C (configuration not stated)	18%	-10	-2%	2%	4%	4

From PubChem BioAssay
